Reference: the supplement of paper PMC9492666
Counter-ions that a name gives are not always drawn.

Tests used:
HCC1937 = assay: relative cell viability, compound + RSL3, vs DMSO (fraction of DMSO control); higher = less growth inhibition; settings: 72 h
MDA-MB-231 = assay: as above; settings: 72 h
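Further: breast cancer cell viability read out with the CCK-8 kit after co-treatment of each compound with the ferroptosis inducer RSL3.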

SMILES | relative cell viability (HCC1937) | relative cell viability (MDA-MB-231)
CC[C@H](C)C(=O)O[C@H]1C[C@H](O)C=C2C=C[C@H](C)[C@H](CC[C@@H](O)C[C@@H](O)CC(=O)O)[C@H]21 [Pravastatin sodium] + COC(=O)c1ccc([C@H]2c3[nH]c4ccccc4c3C[C@H](C(=O)OC)N2C(=O)CCl)cc1 [RSL3] | 0.77 | 0.606
CC[C@@H]1/C=C(\C)C[C@H](C)C[C@H](OC)[C@H]2O[C@@](O)(C(=O)C(=O)N3CCCC[C@H]3C(=O)O[C@H](/C(C)=C/[C@@H]3CC[C@@H](O)[C@H](OC)C3)[C@H](C)[C@@H](O)CC1=O)[C@H](C)C[C@@H]2OC [Ascomycin] + COC(=O)c1ccc([C@H]2c3[nH]c4ccccc4c3C[C@H](C(=O)OC)N2C(=O)CCl)cc1 [RSL3] | 0.1 | 0.236
CCC(=O)O[C@]1(C(=O)SCF)[C@H](C)C[C@H]2[C@@H]3C[C@H](F)C4=CC(=O)C=C[C@]4(C)[C@@]3(F)[C@@H](O)C[C@@]21C [Fluticasone propionate] + COC(=O)c1ccc([C@H]2c3[nH]c4ccccc4c3C[C@H](C(=O)OC)N2C(=O)CCl)cc1 [RSL3] | 0.751 | 0.566
O=C(ON1C(=O)CCC1=O)N1CCN(C(c2ccc(Cl)cc2)c2ccc(Cl)cc2)CC1 [Cravatt Reagent] + COC(=O)c1ccc([C@H]2c3[nH]c4ccccc4c3C[C@H](C(=O)OC)N2C(=O)CCl)cc1 [RSL3] | 0.55 | 0.716
COc1ccc(-c2cc(=O)c3c(O)c(OC)c(O)cc3o2)cc1OC [Eupatilin] + COC(=O)c1ccc([C@H]2c3[nH]c4ccccc4c3C[C@H](C(=O)OC)N2C(=O)CCl)cc1 [RSL3] | 0.354 | 0.496
COc1ccc(C(=O)/C=C/c2ccccc2)cc1 [4'-Methoxychalcone] + COC(=O)c1ccc([C@H]2c3[nH]c4ccccc4c3C[C@H](C(=O)OC)N2C(=O)CCl)cc1 [RSL3] | 0.282 | 0.582
COP(=O)(OC)OC(c1ccc(Cl)cc1)P(=O)(OC)OC (stereo unspecified) [Mifobate] + COC(=O)c1ccc([C@H]2c3[nH]c4ccccc4c3C[C@H](C(=O)OC)N2C(=O)CCl)cc1 [RSL3] | 0.632 | 0.669
COc1ccc2c(c1)c(CC(=O)O)c(C)n2C(=O)c1ccc(Cl)cc1 [Indometacin] + COC(=O)c1ccc([C@H]2c3[nH]c4ccccc4c3C[C@H](C(=O)OC)N2C(=O)CCl)cc1 [RSL3] | 1.01 | 0.61
N=C(N)NCCC(=O)O [3-Guanidinopropionic Acid] + COC(=O)c1ccc([C@H]2c3[nH]c4ccccc4c3C[C@H](C(=O)OC)N2C(=O)CCl)cc1 [RSL3] | 0.509 | 0.659
N[C@@H](Cc1c[nH]cn1)C(=O)O [histidine] + COC(=O)c1ccc([C@H]2c3[nH]c4ccccc4c3C[C@H](C(=O)OC)N2C(=O)CCl)cc1 [RSL3] | 0.622 | 0.673
CCOC(=O)c1c(NC(=O)CN2CCN(C(=O)c3ccco3)CC2)sc2c1CCC2 + COC(=O)c1ccc([C@H]2c3[nH]c4ccccc4c3C[C@H](C(=O)OC)N2C(=O)CCl)cc1 [RSL3] | 0.384 | 0.476
O=C(/C=C/c1ccc(/C=C/C(=O)Nc2ccc(C3=NCCN3)cc2)cc1)Nc1ccc(C2=NCCN2)cc1 + COC(=O)c1ccc([C@H]2c3[nH]c4ccccc4c3C[C@H](C(=O)OC)N2C(=O)CCl)cc1 [RSL3] | 0.296 | 0.378
CCc1ccc(CCOc2ccc(CC3SC(=O)NC3=O)cc2)nc1 (stereo unspecified) [Pioglitazone] + COC(=O)c1ccc([C@H]2c3[nH]c4ccccc4c3C[C@H](C(=O)OC)N2C(=O)CCl)cc1 [RSL3] | 0.919 | 0.629
O=C(O)c1c[nH]c2cc(Cl)c(-c3ccc(C4(O)CCC4)cc3)cc12 + COC(=O)c1ccc([C@H]2c3[nH]c4ccccc4c3C[C@H](C(=O)OC)N2C(=O)CCl)cc1 [RSL3] | 0.572 | 0.572
CC(C)(C)N1C(=O)C(Nc2ccc(N3CCCCC3)cc2)=C(c2ccccc2)S1(=O)=O + COC(=O)c1ccc([C@H]2c3[nH]c4ccccc4c3C[C@H](C(=O)OC)N2C(=O)CCl)cc1 [RSL3] | 0.686 | 0.69
CC(C)n1c(/C=C/C(O)CC(O)CC(=O)O)c(-c2ccc(F)cc2)c2ccccc21 (stereo unspecified) [Fluvastatin sodium salt] + COC(=O)c1ccc([C@H]2c3[nH]c4ccccc4c3C[C@H](C(=O)OC)N2C(=O)CCl)cc1 [RSL3] | 0.504 | 0.547
COc1ccc(N(C(=O)Nc2c(C)cccc2C)c2cc(Nc3ccc(N4CCN(C)CC4)cc3)ncn2)c(OC)c1 + COC(=O)c1ccc([C@H]2c3[nH]c4ccccc4c3C[C@H](C(=O)OC)N2C(=O)CCl)cc1 [RSL3] | 0.624 | 0.576
NC(N)=NN=Cc1cccc(Cl)c1Cl [Raphin1] + COC(=O)c1ccc([C@H]2c3[nH]c4ccccc4c3C[C@H](C(=O)OC)N2C(=O)CCl)cc1 [RSL3] | 0.289 | 0.626
CCCCCC=CC(=O)CCc1ccc(O)c(OC)c1 [6-Shogaol] + COC(=O)c1ccc([C@H]2c3[nH]c4ccccc4c3C[C@H](C(=O)OC)N2C(=O)CCl)cc1 [RSL3] | 0.608 | 0.64
C[C@H](CCC(=O)O)[C@H]1CC[C@H]2[C@@H]3CC[C@@H]4C[C@H](O)CC[C@]4(C)[C@H]3CC[C@]12C [Lithocholic acid] + COC(=O)c1ccc([C@H]2c3[nH]c4ccccc4c3C[C@H](C(=O)OC)N2C(=O)CCl)cc1 [RSL3] | 0.844 | 0.649
CCOc1cc(CC(=O)N[C@@H](CC(C)C)c2ccccc2N2CCCCC2)ccc1C(=O)O [Repaglinide] + COC(=O)c1ccc([C@H]2c3[nH]c4ccccc4c3C[C@H](C(=O)OC)N2C(=O)CCl)cc1 [RSL3] | 0.598 | 0.656
O=S(=O)(c1ccccc1)N(CC(F)(F)F)c1ccc(C(O)(C(F)(F)F)C(F)(F)F)cc1 + COC(=O)c1ccc([C@H]2c3[nH]c4ccccc4c3C[C@H](C(=O)OC)N2C(=O)CCl)cc1 [RSL3] | 0.36 | 0.638
COc1ccc(-n2c(SCCCN3C(=O)c4cccc5cccc(c45)C3=O)nnc2-c2ccncc2)cc1 + COC(=O)c1ccc([C@H]2c3[nH]c4ccccc4c3C[C@H](C(=O)OC)N2C(=O)CCl)cc1 [RSL3] | 0.324 | 0.56
O=C(O)CN(CC(=O)O)c1ccccc1OCCOc1ccccc1N(CC(=O)O)CC(=O)O + COC(=O)c1ccc([C@H]2c3[nH]c4ccccc4c3C[C@H](C(=O)OC)N2C(=O)CCl)cc1 [RSL3] | 0.308 | 0.581
C[C@@H]1O[C@@H](O[C@H]2[C@H](Oc3cc(O)c4c(c3)O[C@H](c3ccc(O)cc3)CC4=O)O[C@H](CO)[C@@H](O)[C@@H]2O)[C@H](O)[C@H](O)[C@H]1O [Naringin] + COC(=O)c1ccc([C@H]2c3[nH]c4ccccc4c3C[C@H](C(=O)OC)N2C(=O)CCl)cc1 [RSL3] | 0.949 | 0.658
CCCCCCS(=O)(=O)NC(=O)c1ccc(CSCc2ccc(-c3ccccc3)cc2)cc1 + COC(=O)c1ccc([C@H]2c3[nH]c4ccccc4c3C[C@H](C(=O)OC)N2C(=O)CCl)cc1 [RSL3] | 0.403 | 0.676
COc1cc(N2CCN(C)CC2)ccc1Nc1ncc2c(n1)N(C1CCC1)C(=O)N(c1c(C)cccc1C)C2 + COC(=O)c1ccc([C@H]2c3[nH]c4ccccc4c3C[C@H](C(=O)OC)N2C(=O)CCl)cc1 [RSL3] | 0.334 | 0.747
CCCCCCCCCCC[C@@H](C[C@@H]1OC(=O)[C@H]1CCCCCC)OC(=O)[C@H](CC(C)C)NC=O [Orlistat] + COC(=O)c1ccc([C@H]2c3[nH]c4ccccc4c3C[C@H](C(=O)OC)N2C(=O)CCl)cc1 [RSL3] | 0.572 | 0.167
